The target in test [1] is Endonuclease 4 (Escherichia coli (strain K12)) (UniProt P0A6C1). Kind of test: Counterscreen for APE1 Inhibitors: qHTS Validation Assay for Inhibitors of Endonuclease IV (AID 1708). Note: % is set by controls: 0 for no effect and ±100 for the full control effect. The method, boiled down:
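Incision of a double-stranded 50 nM TAMRA/BHQ-2 abasic substrate was followed kinetically (525/598 nm, reads every 60 s) after 15 min enzyme–compound preincubation with 2 nM EndoIV in pH 7.5 Tris buffer with MgCl2, DTT and Tween-20; concentration-response format.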

Test [2] can be described thus: qHTS for differential inhibitors of proliferation of Plasmodium falciparum line 7G8 (AID 1815).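 Note: potency is the fitted concentration of half-maximal effect; parasite growth measured after three days of incubation.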
The nature of test [3]: qHTS for differential inhibitors of proliferation of Plasmodium falciparum line GB4 (AID 1816).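 Note: potency is the fitted concentration of half-maximal effect; parasite growth measured after 72 h incubation.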 Particulars: Potency: Plasmodium falciparum GB4 proliferation inhibition. On the technique in general: Quantitative high-throughput screening tests each substance at several concentrations.
A short description of test [4]: qHTS for differential inhibitors of proliferation of Plasmodium falciparum line 3D7 (AID 1876). Note: potency is the fitted concentration of half-maximal effect.
Test [5] is described as follows: qHTS for differential inhibitors of proliferation of Plasmodium falciparum line D10 (AID 1877).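 Note: potency is the fitted concentration of half-maximal effect; parasites grown with compound for 72 h before DNA staining.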
Test [6] in a line: qHTS for differential inhibitors of proliferation of Plasmodium falciparum line W2 (AID 1883).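 Note: potency is the fitted concentration of half-maximal effect; parasites grown with compound for 72 h before lysis and staining.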 Particulars: Potency: Plasmodium falciparum W2 proliferation inhibition.
The nature of test [7]: qHTS for differential inhibitors of proliferation of Plasmodium falciparum line HB3 (AID 1886).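 Note: potency is the fitted concentration of half-maximal effect; parasites grown with compound for 72 h before SYBR Green readout.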 Particulars: Potency: Plasmodium falciparum HB3 proliferation inhibition.
Test [8] deals with Ferritin light chain (Equus caballus) (UniProt P02791). Briefly: qHTS Validation Assay for Identification of Novel General Anesthetics (AID 2323). Note: series mostly up to about 77 µM; % is set by controls: 0 for no effect and ±100 for the full control effect. The method in brief:
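Fluorescence at 535 nm (excitation 380 nm) reported loss of 1-AMA binding to horse-spleen apoferritin (10 uM) in PBS with 50% saturated 1-aminoanthracene, after 10 min room-temperature incubation with compound; values from Hill fits of normalized response.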

The target of test [9] is ATP-dependent DNA helicase Q1 (Homo sapiens) (UniProt P46063). Kind of test: qHTS Validation Assay for Inhibitors of RecQ-Like Dna Helicase 1 (RECQ1) (AID 2353).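 Note: plate controls were DMSO vehicle for no effect and enzyme-free control for full effect.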 The method in brief: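 RECQ1T1 50 nM; forked duplex (20 bp + 30-nt ss tails) 200 nM, ATP 2 mM final; pH 8.0, 2 mM MgCl2, 2.5 ug/ml poly(dI-dC); 15 min compound preincubation; discontinuous kinetic read over 2 h at RT.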
Sequence of ATP-dependent DNA helicase Q1 (Homo sapiens) (P46063 whole entry, looked up): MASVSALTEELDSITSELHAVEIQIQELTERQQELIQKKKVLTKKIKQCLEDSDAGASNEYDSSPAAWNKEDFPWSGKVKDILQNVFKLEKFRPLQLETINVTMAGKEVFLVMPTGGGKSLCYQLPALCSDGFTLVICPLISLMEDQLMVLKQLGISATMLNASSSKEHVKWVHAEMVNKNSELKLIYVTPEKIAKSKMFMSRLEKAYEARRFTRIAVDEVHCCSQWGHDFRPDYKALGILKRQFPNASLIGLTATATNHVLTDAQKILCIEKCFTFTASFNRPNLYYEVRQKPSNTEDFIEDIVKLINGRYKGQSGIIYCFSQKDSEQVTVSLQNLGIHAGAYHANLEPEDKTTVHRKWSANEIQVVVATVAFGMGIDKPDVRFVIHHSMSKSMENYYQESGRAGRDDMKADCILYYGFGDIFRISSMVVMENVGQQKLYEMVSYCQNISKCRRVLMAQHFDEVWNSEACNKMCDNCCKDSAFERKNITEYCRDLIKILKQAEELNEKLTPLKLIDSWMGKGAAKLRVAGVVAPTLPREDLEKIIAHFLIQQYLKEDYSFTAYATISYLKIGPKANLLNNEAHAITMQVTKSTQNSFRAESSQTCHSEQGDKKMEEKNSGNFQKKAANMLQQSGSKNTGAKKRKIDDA

The nature of test [10]: Validation screen for small molecules that induce DNA re-replication in MCF 10A normal breast cells (AID 463097). Note: 0% is about no effect; nearly all actives have a fitted effect of over 60% in size. The method, boiled down: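 Image-based qHTS: normal breast cells are incubated with compound for 48 hr, stained with Hoechst, and scanned for total nuclear fluorescence. Compounds raising the fraction of nuclei with elevated DNA content count as re-replication inducers.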

Test [11] is described as follows: Quantitative high throughput screen for delayed death inhibitors of the malarial parasite plastid, 96 hour incubation (AID 488745). Note: potency is the fitted concentration of half-maximal effect; nearly all actives have a fitted effect of over 70% in size. The method in brief:
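Readout is firefly luciferase luminescence from an integrated reporter in P. falciparum; lower signal marks inhibited growth. Cultures at 2% hematocrit and 0.1% parasitemia were treated with compound across two generations (96 h, 37 C, 5% CO2).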

Test [12] has as its target M-phase phosphoprotein 8 (Homo sapiens) (UniProt Q99549). Briefly: qHTS Validation Assay for Inhibitors for MPP8 Chromodomain Interactions with Methylated Histone Tails (AID 488949).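 Note: 50 nM MPP8 with 50 nM peptide preformed then compounds added for 30 min; AlphaScreen signal from MPP8 chromodomain bound to biotinylated H3K9me3 peptide; top concentration of the series differs between compounds; % is set by controls: 0 for no effect and ±100 for the full control effect; nearly all actives have a fitted effect of over 55% in size.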 The method, boiled down: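 50 nM MPP8 + 50 nM b-H3K9me3 peptide, PBS pH 7.4/0.01% Tween-20, 30 min RT; + cpd 30 min RT; + AlphaScreen donor/Ni-chelate acceptor beads 10 ug/mL final, 30 min dark; luminescence read.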

Test [13] concerns the target Thyrotropin receptor (Homo sapiens) (UniProt P16473). Briefly: qHTS Assay for Antagonists of the Thyroid Stimulating Hormone Receptor (AID 488980). Note: series mostly up to about 58 µM; 0% is about no effect. The method, boiled down: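 Readout is cAMP by HTRF competition between cellular cAMP and cAMP-d2 for a cryptate-labelled antibody. Antagonism was assessed in TSHR-transfected HEK293 cells stimulated with 4 nM TSH (EC80, final) in the presence of RO 20-1724.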

The target in test [14] is Thyrotropin-releasing hormone receptor (Homo sapiens) (UniProt P34981). Briefly: qHTS for Small Molecule Agonists and Allosteric Enhancers of Human TRH Receptor: Validation Screen for Agonists (AID 493127;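 active = calcium activation more than 3 SD above the typical response in the agonist read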;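 note: intracellular calcium rise by fluo-8 fluorescence before TRH EC20 addition; 0% is about no effect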). Particulars: TRH receptor agonist cell assay; at 2 µM; stronger effect = higher value. The method in brief:
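Compounds are added by online pintool to dye-loaded TRHR cells while fluorescence is recorded every second. A rise in calcium signal during the agonist read marks activation; a later 10 nM TRH addition (EC20) serves the separate enhancer mode.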

Test [15] addresses Galactokinase (Homo sapiens) (UniProt P51570). Kind of test: qHTS Validation Assay for Inhibitors of Human Galactokinase (GALK) (AID 493189). Note: 0% is about no effect. The method, boiled down:
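5 nM GALK / 100 uM galactose / 35 uM ATP, 20 mM HEPES pH8.0, 5 mM MgCl2, 60 mM NaCl, 1 mM DTT, 0.01% BSA (final). RT 1 h; Kinase-Glo Plus luminescence.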

Test [16] is described as follows: Validation screen for small molecules that induce DNA re-replication in SW480 colon adenocarcinoma cells (AID 504364). Note: 0% is about no effect. The method, boiled down:
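Image-based qHTS: compounds were incubated with SW480 cells for 48 hr, nuclei stained with Hoechst, and per-nucleus fluorescence intensity scanned to flag cells with excess DNA content.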

Test [17] has as its target DNA dC->dU-editing enzyme APOBEC-3G (Homo sapiens) (UniProt Q9HC16). Briefly: qHTS for inhibitors of Vif-A3G interactions: Validation (AID 588379). Note: 0% is about no effect. The method in brief:
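Yellow fluorescence (Ex 488, Em 500-530) of Vif-coexpressing HeLa A3G-eYFP cells, scanned by Acumen cytometer, reports blocked A3G degradation. Cells plated at 700/well overnight at 37 deg C before compound addition, then a further overnight compound incubation at 37 deg C.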

Test [18] deals with Voltage-gated inwardly rectifying potassium channel KCNH2 (Homo sapiens) (UniProt Q12809). Briefly: qHTS Assay for Small Molecule Inhibitors of the Human hERG Channel Activity (AID 588834).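 Note: top concentration of the series differs between compounds; % is set by controls: 0 for no effect and ±100 for the full control effect; lower thallium flux fluorescence means stronger hERG block; nearly all actives have a fitted effect of over 50% in size.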 The method in brief:
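Step 1: BacMam hERG transduction of U2OS, 4 hrs RT. Step 2: overnight 37 °C, plate 2000 cells/well, 4 hr. Step 3: FluxOR load, compound 10 min, stimulate, read fluorescence.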

The test system of test [19] is Zika virus NS2B-NS3 protease. Briefly: Primary screen GU AMC qHTS for Zika virus inhibitors (AID 1347154).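 Note: 0% = no-inhibitor control and -100% = no-enzyme control; nearly all actives have a fitted effect of over 70% in size.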 The method in brief:
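Fluorogenic AMC-substrate cleavage by noncovalent NS2B-NS3 protease complex (25 nM, pH 8.0 Tris buffer with Tween 20) followed for 15 minutes at room temperature (~20% conversion). Percent inhibition from ex340/em450 signal change, fitted by 4-parameter Hill equation.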

The nature of test [20]: Primary qHTS for small molecule stabilizers of the endoplasmic reticulum resident proteome: Secreted ER Calcium Modulated Protein (SERCaMP) assay (AID 1508630). Note: % is set by controls: 0 for no effect and ±100 for the full control effect. The method in brief: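 The SH-SY5Y reporter protocol was run at 3 concentrations up to 38.3 uM (primary) or 11 concentrations (follow-up): 16 h compound, 100 nM thapsigargin for 4 h, then extracellular luciferase luminescence.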

Structures are written as SMILES. Unmarked numbers belong to inactive results. Records with an inconclusive call do not appear. Active and inactive are the calls of the source. Unless noted, calls come from the whole dose curve; as a rule, active = well fitted curve in the direction sought with a large enough effect; inconclusive = small, poorly fitted or top-dose-only effect, or another doubt; inactive = no such curve, though single readings can be large; an effect the other way counts as inactive or inconclusive.

Sequence of Thyrotropin-releasing hormone receptor (Homo sapiens) (P34981 whole entry, looked up): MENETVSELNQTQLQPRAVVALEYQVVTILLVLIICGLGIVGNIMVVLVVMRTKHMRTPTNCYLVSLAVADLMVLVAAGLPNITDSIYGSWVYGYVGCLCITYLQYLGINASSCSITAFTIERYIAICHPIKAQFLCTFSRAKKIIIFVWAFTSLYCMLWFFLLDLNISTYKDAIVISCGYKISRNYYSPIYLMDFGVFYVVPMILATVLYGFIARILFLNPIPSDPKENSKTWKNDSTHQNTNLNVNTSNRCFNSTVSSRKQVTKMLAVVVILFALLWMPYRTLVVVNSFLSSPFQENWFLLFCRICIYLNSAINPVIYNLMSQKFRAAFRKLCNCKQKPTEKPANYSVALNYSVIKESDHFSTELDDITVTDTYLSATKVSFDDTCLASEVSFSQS
Sequence of DNA dC->dU-editing enzyme APOBEC-3G (Homo sapiens) (Q9HC16 whole entry, looked up): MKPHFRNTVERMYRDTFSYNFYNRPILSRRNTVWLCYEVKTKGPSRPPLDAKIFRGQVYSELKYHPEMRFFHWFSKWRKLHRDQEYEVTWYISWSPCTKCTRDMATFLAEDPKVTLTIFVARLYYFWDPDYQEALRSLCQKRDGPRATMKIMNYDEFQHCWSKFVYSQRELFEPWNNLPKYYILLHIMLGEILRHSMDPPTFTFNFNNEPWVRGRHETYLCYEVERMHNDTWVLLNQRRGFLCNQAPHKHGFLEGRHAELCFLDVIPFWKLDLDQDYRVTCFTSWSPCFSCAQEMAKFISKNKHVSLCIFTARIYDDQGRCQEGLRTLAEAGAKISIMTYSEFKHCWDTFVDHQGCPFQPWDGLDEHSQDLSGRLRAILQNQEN
Sequence of Voltage-gated inwardly rectifying potassium channel KCNH2 (Homo sapiens) (Q12809 whole entry, looked up): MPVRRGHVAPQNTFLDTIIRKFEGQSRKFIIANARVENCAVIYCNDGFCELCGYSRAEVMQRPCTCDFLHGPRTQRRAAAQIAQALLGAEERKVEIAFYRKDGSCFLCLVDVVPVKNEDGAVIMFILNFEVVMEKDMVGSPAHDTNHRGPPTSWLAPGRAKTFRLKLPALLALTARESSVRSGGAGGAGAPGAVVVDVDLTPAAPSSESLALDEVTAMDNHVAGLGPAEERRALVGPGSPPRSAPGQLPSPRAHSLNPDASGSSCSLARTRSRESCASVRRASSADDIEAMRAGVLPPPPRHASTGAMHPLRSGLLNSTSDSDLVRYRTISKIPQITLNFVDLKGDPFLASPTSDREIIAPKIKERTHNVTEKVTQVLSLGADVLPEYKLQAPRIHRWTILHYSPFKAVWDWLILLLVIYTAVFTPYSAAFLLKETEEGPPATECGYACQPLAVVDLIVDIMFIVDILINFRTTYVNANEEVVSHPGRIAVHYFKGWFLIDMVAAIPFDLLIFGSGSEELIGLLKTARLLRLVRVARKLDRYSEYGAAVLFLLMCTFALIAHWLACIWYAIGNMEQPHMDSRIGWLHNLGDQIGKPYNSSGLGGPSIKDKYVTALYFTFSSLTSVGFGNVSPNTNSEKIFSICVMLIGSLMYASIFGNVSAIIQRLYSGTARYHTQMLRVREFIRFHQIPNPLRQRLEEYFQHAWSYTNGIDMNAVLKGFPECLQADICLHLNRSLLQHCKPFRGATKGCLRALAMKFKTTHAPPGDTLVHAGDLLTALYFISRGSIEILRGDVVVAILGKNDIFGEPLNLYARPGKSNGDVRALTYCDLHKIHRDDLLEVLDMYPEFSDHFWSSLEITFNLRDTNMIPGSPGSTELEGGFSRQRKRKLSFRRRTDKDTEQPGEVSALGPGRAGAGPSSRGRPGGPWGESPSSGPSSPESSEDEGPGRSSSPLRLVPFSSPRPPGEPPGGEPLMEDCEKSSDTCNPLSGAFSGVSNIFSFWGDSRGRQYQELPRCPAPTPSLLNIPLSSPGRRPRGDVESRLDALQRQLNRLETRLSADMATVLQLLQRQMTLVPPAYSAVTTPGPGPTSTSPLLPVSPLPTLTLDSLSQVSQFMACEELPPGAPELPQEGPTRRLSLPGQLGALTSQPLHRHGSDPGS
Sequence of Galactokinase (Homo sapiens) (P51570 whole entry, looked up): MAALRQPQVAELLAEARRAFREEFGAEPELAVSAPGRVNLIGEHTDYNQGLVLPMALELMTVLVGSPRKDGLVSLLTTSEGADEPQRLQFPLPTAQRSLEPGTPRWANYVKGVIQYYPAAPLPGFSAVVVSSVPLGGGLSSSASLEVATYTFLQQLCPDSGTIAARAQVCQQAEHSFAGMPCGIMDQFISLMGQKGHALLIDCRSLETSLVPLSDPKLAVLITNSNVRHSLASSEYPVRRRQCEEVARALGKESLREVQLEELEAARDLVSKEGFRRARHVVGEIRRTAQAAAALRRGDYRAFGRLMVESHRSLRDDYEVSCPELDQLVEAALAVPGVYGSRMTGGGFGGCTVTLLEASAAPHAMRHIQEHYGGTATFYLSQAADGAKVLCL
Sequence of M-phase phosphoprotein 8 (Homo sapiens) (Q99549 whole entry, looked up): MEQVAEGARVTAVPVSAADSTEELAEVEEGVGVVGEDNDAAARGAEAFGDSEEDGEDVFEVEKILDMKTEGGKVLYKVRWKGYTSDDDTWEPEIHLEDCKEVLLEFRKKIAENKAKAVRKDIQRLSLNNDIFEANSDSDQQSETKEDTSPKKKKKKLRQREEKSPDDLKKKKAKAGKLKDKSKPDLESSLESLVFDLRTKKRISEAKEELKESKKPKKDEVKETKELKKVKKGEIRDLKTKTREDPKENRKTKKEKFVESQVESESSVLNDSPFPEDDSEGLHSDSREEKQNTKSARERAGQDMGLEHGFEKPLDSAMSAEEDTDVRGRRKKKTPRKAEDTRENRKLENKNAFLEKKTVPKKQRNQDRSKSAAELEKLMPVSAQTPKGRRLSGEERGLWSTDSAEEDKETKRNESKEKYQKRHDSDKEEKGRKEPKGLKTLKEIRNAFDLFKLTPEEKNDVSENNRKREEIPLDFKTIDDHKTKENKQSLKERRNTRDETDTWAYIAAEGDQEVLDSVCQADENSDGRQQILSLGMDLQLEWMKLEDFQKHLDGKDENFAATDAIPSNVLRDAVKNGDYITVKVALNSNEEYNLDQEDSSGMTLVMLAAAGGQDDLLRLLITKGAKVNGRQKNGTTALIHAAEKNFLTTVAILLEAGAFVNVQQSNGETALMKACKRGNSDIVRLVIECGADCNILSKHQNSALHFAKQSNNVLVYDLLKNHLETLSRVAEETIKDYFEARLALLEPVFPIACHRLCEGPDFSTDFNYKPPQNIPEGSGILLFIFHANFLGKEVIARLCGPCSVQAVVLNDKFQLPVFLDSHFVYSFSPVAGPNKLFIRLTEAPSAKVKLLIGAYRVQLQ
Sequence of Thyrotropin receptor (Homo sapiens) (P16473 whole entry, looked up): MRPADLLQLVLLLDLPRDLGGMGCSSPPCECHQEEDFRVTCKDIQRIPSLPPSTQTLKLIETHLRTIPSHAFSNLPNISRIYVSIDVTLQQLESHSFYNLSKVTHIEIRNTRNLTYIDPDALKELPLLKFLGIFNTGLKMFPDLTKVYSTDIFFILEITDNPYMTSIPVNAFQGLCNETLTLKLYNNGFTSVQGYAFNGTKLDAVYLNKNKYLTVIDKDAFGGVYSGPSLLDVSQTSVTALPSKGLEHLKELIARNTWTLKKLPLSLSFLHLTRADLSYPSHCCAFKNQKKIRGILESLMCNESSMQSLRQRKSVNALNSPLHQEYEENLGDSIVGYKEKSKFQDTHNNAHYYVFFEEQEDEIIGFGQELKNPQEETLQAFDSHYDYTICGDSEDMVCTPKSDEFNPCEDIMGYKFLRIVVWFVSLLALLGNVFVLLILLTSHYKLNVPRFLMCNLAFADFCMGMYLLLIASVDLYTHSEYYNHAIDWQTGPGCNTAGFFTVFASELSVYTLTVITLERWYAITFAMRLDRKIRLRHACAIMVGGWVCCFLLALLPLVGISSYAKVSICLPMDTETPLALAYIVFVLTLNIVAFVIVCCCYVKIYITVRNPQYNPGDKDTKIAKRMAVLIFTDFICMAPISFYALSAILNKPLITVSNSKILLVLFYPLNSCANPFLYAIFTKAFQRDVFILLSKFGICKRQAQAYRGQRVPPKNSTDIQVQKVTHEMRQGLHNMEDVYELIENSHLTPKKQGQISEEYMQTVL
Sequence of Ferritin light chain (Equus caballus) (P02791 2-175 limits assumed): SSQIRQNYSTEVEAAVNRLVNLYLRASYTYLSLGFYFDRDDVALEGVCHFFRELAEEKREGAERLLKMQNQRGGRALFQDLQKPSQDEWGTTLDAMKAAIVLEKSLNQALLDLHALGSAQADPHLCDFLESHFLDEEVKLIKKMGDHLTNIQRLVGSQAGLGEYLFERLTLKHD

Regarding `COC(=O)c1c(-c2cc(OC)c(OC)c(OC)c2)c2ccnc(OCc3ncccn3)c2c(=O)n1Cc1ccnc(C)c1`, the Potency result in test [1], in [9], in test [10], in [12], in test [17] and in test [18] was “inactive” throughout. Moreover, the Potency result in test [19] and in test [20] was “inactive” each time. In addition, the Potency in test [2] is 3.98 µM (active); in test [3], 4.47 µM (active); in [4], 2 µM (active); in test [5], 4.47 µM (active); in test [6], 2.51 µM (active); in test [7] it was 2.82 µM (active). Further, the Potency in test [11] is 5.86 µM (active). The compound was called inactive in test [8], in [13], in test [15] and in test [16]. Moreover, in test [14], the activation is 0.438%.
